# Compound activity as filed in PubChem.
# Sampled rows, rich in hits. Any-hit rate of the full collection: about 19%.
# IL1B secr inh: qHTS for Inhibitors of Inflammasome Signaling: IL-1-beta AlphaLISA Primary Screen; activity change, % at 57.5 µM; hit rate 4.7% among 360,000; THP-1 LPS/ATP IL-1B secretion, AlphaLISA, 16 h; hits give low values; in the data active = activity change below about -50%; inconclusive = mostly about -30% to -49%
#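 Secreted IL-1B measured by AlphaLISA bead assay after 16 h compound exposure of THP-1 cells; compounds (final up to 57.5 uM) added 1 h before LPS (250 ng/mL) and ATP (1.25 mM) stimulation; lower signal means less secretion.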
# TDP1 cell noCPT: qHTS for Inhibitors of human tyrosyl-DNA phosphodiesterase 1 (TDP1): qHTS in cells in absence of CPT | DT40 Tdp1-/- hTDP1 cells, no CPT, ATP luminescence, 48 h | Potency, µM (titrated, usually from 46.2 µM), without a hit: at the top dose activity change, negative = growth inhibition, most hits filed as inhibitors | hit rate 15% among 420,000 | AID 686978, 2013; also: potency is read from the fitted curve at half-maximal effect; nearly all actives have a fitted effect of over 55% in size
#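 Chicken DT40 Tdp1-/- cells stably complemented with human TDP1 were seeded at 400 cells/well with DMSO in place of 20 nM camptothecin. After compound pinning, cells grew at least 48 hr at 37 °C; viability read by CellTiter-Glo luminescence.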
# Giardia killer: Small Molecules that selectively kill Giardia lamblia: qHTS; Giardia lamblia trophozoite viability; activity change, % at 7.66 µM, hits read low; hit rate 0.15% among 340,000; in the data active = activity change below about -80%; inconclusive = between about -30% and that limit;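 also: parasites exposed to compound for two days anaerobically before the ATP read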
#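 Luminescent ATP signal served as the viability read-out, measured 15-30 min after adding ATP detection reagent to trophozoites that had been incubated with compounds for 48 hrs at 37 deg C anaerobically at 100 cells/well.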
# ELG1 repair inh: qHTS screen for small molecules that inhibit ELG1-dependent DNA repair in human embryonic kidney (HEK293T) cells expressing luciferase-tagged ELG1. HEK293T ELG1-luciferase reporter, luminescence, 16 h; DNA damage induced by 5-fluorouridine. Potency, µM (highest dose often 46.1 µM), for the others: at the highest dose activity change, negative = inhibition, usual class: inhibitors. hit rate 2.3% among 330,000. AID 504467, 2011; also: potency is read from the fitted curve at half-maximal effect; nearly all actives have a fitted effect of over 55% in size
#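 5-Fluorouridine DNA damage + compound/DMSO, 2,000 cells/well, 16 h, 37 °C/5% CO2. ONE-Glo, 30 min RT, luminescence. Readout = decrease in reporter signal.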
# DT40 TDP1 CPT: qHTS for Inhibitors of human tyrosyl-DNA phosphodiesterase 1 (TDP1): qHTS in cells in presence of CPT. Potency, µM (top dose mostly 46.2 µM), without a hit: at the highest dose activity change, negative = growth inhibition, hits mostly inhibitors. chicken DT40 Tdp1-/-;hTDP1 cells + 20 nM CPT, ATP luminescence, 48 h. AID 686979, 2013. hit rate 12% among 420,000; also: potency is read from the fitted curve at half-maximal effect; nearly all actives have a fitted effect of over 55% in size
#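 Cell growth measured by CellTiter-Glo luminescence after a minimum 48 h, 37 C compound exposure with 20 nM CPT in Tdp1-knockout DT40 cells stably expressing hTDP1, seeded 400/well; qHTS titration format.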
# TDP1 inh: qHTS Assay for Inhibitors of Tyrosyl-DNA Phosphodiesterase (TDP1); hit rate 0.28% among 350,000; Potency, µM (series often up to 130 µM), for the others: at the highest dose activity change, negative = inhibition, usual class: inhibitors; AID 485290, 2010; recombinant TDP1, AlphaScreen DNA substrate cleavage; Tyrosyl-DNA phosphodiesterase 1 (Homo sapiens), Q9NUW8; also: potency is read from the fitted curve at half-maximal effect; nearly all actives have a fitted effect of over 40% in size
# Target sequence (Q9NUW8 whole entry, looked up): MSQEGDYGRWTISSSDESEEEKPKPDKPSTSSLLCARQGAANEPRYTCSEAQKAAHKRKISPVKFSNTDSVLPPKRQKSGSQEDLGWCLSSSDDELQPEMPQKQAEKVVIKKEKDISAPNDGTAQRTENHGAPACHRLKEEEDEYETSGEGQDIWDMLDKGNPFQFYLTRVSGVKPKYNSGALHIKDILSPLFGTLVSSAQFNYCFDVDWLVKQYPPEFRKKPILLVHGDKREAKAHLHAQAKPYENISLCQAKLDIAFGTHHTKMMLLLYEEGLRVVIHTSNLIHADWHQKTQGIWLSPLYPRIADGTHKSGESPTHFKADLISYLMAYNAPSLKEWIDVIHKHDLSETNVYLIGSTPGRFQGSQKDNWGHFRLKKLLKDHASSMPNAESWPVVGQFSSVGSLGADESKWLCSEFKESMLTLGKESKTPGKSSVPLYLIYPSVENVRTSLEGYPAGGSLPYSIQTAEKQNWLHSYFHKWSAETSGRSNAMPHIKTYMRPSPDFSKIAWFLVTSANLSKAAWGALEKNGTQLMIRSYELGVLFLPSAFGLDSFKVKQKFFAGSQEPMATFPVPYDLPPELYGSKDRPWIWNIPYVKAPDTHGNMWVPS
#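 Steps: enzyme plus compound, 15 min RT; add biotin/phosphotyrosine-FITC oligonucleotide (15 nM final), react 5 min; add donor/acceptor beads (10 ug/ml final), 10 min; read AlphaScreen. Tdp1 at 1 nM final.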
# Starred values were filed as active, the others as inactive; i = inactive; ? = inconclusive; · = no result given; [ ] = dose if it differs, or a comment. Unless noted, calls follow the shape of the dose curve; as a rule, active = well fitted curve in the direction sought with a large enough effect; inconclusive = small, poorly fitted or top-dose-only effect, or another doubt; inactive = no such curve, though single readings can be large; an effect the other way counts as inactive or inconclusive. % is scaled to controls: 0 for no effect and ±100 for the full control effect.
SMILES,IL1B secr inh,TDP1 cell noCPT,Giardia killer,ELG1 repair inh,DT40 TDP1 CPT,TDP1 inh
CCOC(=O)c1ccc(NC(=O)CN2C(=O)NC3(CCCCCCC3)C2=O)cc1,0,?,31,8%,15µM*,2%
Cn1c(Sc2ccc(Br)cc2)c(C=O)c2ccccc21,-81*,13µM*,-3,?,?,1%
Cc1ccc(NC(=O)C(OC(=O)c2ccc(NC(N)=O)cc2)c2ccccc2)cc1Cl (stereo not given),-53*,?,11,-19%,?,3%
CCCCN(C)CCCNC(=O)c1cc(Nc2ccc(OC)c(OC)c2)nc2ccccc12,?,?,6,18%,?,·
CCOC(=O)Nc1cccc2ccccc12,11,-8%,-3,-1%,5%,1%
CCN1CCN(c2ncc3c(n2)CCN(Cc2ccc(Br)s2)C3)CC1,·,10µM*,·,·,13µM*,9%
COc1ccc(NC(=O)CCCc2nnc3n(CCC(C)C)c(=O)c4sccc4n23)cc1Cl,·,21µM*,·,·,?,5%
COC(=O)C1=C(C)N(Cc2ccc(C)cc2)C(=O)/C1=C\c1cc(OC)c(OC)c(OC)c1,-79*,21µM*,-2,?,?,9%
CC(C)CC(N)c1csc(Nc2ccc(S(C)(=O)=O)cc2)n1 (stereo not given),-1,-12%,·,·,-30%,·
CC(=O)N=c1n(C)c2ccccc2n1CCOc1ccccc1,-22,12%,-14,0%,-6%,3%
O=C(CCC1CCCN(C(=O)c2ccc3c(c2)OCO3)C1)N1CCN(c2ccccn2)CC1 (stereo not given),-10,?,26,?,?,3%
O=C(C1CCC(Cn2c(=O)[nH]c3ccccc3c2=O)CC1)N1CCN(c2ccccc2)CC1 (stereo not given),-16,-28%,5,?,-13%,3%
CCOc1ccc2nc(-c3ccccc3)[nH]c2c1,-3,21µM*,?,?,9.2µM*,5%
O=c1nc2sc3ccccc3n2c(=O)n1-c1ccc(Cl)c(Cl)c1,·,10µM*,·,·,?,·
COc1cc(-c2cc(-c3nnco3)c3ccccc3n2)cc(OC)c1OC,?,7.3µM*,-6,?,?,5%
COc1ccccc1CCNC(=O)C(=O)NCC(c1ccco1)S(=O)(=O)c1ccc(C)cc1 (stereo not given),·,?,·,·,21µM*,0%
Cc1c(C(=O)OCCOc2ccccc2)[nH]c2c1C(=O)CC(c1ccccc1)C2 (stereo not given),·,0.15µM*,·,·,0.23µM*,0%
C=CC1=C(C)C2=CC3=NC(=C(CC(=O)[O-])C4=NC(=C(C)C4=C([O-])[O-])C=c4[n-]c(c(C)c4CC)=CC1=N2)C(CCC(=O)[O-])C3C.[Cu+2].[Na+].[Na+].[Na+] (stereo not given),·,-28%,·,·,?,·
CCOc1ccc(OCCC(=O)Nc2ccccc2C(=O)NC2CC2)cc1,3,-28%,·,·,-15%,·
COc1cc(F)c(S(=O)(=O)N2CCCN(S(=O)(=O)c3ccc(NC(C)=O)cc3)CC2)c(F)c1,·,·,·,·,·,0%
COc1ccc(NC(=O)c2noc3c2CCC3)cc1,-24,?,-12,?,-11%,14µM*
COc1ccc(S(=O)(=O)N2CCOCC2)cc1NC(=O)CN1CCCC1,15,12%,2,-2%,10%,6%
CCNC(C(=O)c1c[nH]c2c(CC)cccc12)c1ccccc1 (stereo not given),-57*,?,2,23%,?,4%
Cc1ccc(CNC(=O)Cn2cnc(S(=O)(=O)N3CCC(C)CC3)c2)o1,9,30%,14,18%,0%,2%
COc1ccc(/C=N/OC(=O)Nc2ccccc2)cc1[N+](=O)[O-],-23,-17%,-25,?,4%,1%
SMILES,IL1B secr inh,TDP1 cell noCPT,Giardia killer,ELG1 repair inh,DT40 TDP1 CPT,TDP1 inh
CCOC(=O)c1[nH]ncc1CN1CCC(Cc2cccc(OC)c2)(C(=O)OCC)CC1,11,3%,3,0%,4%,1%
CC(NC(=S)NC1CCC(C(C)(C)C)CC1)c1ccccc1 (stereo not given),5,?,6,0%,?,6%
O=[N+]([O-])c1cccc(/C=N/Nc2nc(N3CCOCC3)nc(N3CCOCC3)n2)c1,-1,?,5,?,-5%,8%
O=C(Nc1cccc(Cl)c1)N1CCCC1,-18,26µM*,7,18%,16µM*,0%
COC(=O)c1sc(N)c(C(=O)OC)c1Cn1ncc(Cl)c(Cl)c1=O,-89*,15µM*,13,-22%,23µM*,·
Cc1ccc(C(C(=O)NCc2ccco2)N(C(=O)CNC(=O)c2cccs2)c2c(C)cccc2C)cc1 (stereo not given),-22,?,?,17%,?,3%
CC1CCN(S(=O)(=O)c2ccc(C(=O)Nc3ccccc3-c3nc4ccccc4[nH]3)cc2)CC1,4,?,-11,16µM*,?,5%
C=C1C(=O)O[C@H]2C[C@H]1[C@@H](OC(C)=O)C/C(C)=C/CC/C(C)=C\CC[C@]2(C)O,-113*,2.9µM*,6,·,2.6µM*,·
COc1ccc(CN=C2NC(=O)CC(C(=O)Nc3ccc(Cl)cc3)S2)cc1 (stereo not given),-16,13µM*,-3,-6%,21µM*,3%
COCCN(Cc1nc(-c2ccc(-c3ccccc3)cc2)oc1C)C(C)C,13,21µM*,-13,?,15µM*,·
O=C(C1=C[C@@H](c2ccccc2)C[C@@H](OCc2ccc(CO)cc2)O1)N1CCN(Cc2ccc3c(c2)OCO3)CC1,?,21µM*,0,15µM*,18µM*,6%
CC(=O)N1CCCc2cc(S(=O)(=O)NCc3ccc(N(C)C)cc3)ccc21,·,21µM*,·,·,?,2%
COc1cccc(-n2cc(C(=O)Oc3ccc(F)cc3)c3ccccc3c2=O)c1,·,?,·,·,?,3%
O=Cc1coc2c(ccc3ccccc32)c1=O,·,·,·,9%,·,·
